Each structure is given as a SMILES string. In all, about 310,000 compounds went through this assay and about 14,000 (4.5%) showed an effect of 50% or more. Effects have a minus sign here. Many of the other results were omitted from the sample, so strong results are more common in it than they were.
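Note: peak tail current of the secondary pulse compared with the same well before compound.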

In the assay the target is human ether-à-go-go-related gene (hERG) potassium channel (human, UniProt Q12809). Nature of the assay: primary screen, population patch clamp on CHO cells stably expressing hERG; higher = less effect of the substance.
Chain of human ether-à-go-go-related gene (hERG) potassium channel (Q12809 whole entry, looked up): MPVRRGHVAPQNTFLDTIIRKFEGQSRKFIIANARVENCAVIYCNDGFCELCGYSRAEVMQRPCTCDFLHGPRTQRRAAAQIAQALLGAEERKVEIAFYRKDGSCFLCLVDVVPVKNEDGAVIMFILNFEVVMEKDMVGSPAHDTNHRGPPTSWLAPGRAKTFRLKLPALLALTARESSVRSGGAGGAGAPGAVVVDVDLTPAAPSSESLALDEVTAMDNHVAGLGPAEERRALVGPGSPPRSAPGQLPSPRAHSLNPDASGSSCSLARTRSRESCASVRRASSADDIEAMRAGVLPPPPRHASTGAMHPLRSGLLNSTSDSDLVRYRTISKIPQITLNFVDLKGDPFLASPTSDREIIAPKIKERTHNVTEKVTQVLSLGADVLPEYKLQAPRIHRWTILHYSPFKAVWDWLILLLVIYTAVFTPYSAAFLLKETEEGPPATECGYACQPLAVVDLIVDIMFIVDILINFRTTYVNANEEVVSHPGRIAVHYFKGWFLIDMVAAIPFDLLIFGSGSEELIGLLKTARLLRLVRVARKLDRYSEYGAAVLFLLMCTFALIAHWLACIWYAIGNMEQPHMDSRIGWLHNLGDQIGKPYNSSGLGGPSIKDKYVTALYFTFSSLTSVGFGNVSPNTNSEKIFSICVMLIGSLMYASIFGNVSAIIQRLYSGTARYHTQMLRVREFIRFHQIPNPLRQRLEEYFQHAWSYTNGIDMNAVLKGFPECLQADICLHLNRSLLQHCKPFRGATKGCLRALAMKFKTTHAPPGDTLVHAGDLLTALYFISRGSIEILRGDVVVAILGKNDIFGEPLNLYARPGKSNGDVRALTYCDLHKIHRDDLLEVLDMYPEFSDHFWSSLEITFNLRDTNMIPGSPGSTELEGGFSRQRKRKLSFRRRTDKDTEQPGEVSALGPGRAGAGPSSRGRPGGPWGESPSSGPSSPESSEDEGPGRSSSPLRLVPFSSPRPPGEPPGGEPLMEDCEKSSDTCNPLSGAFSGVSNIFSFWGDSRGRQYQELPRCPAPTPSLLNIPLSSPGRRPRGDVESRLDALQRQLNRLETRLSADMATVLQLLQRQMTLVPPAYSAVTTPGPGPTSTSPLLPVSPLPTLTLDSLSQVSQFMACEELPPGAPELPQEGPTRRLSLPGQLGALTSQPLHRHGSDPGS
As for `CCS(=O)(=O)c1nc(S(=O)(=O)c2ccc(C)cc2)c(N2CCC3(CC2)OCCO3)s1`, the “hERG current change (%, negative = inhibition) at 10uM” value came to -35.4%.
In the case of `CC(CCc1ccccc1)NC(=O)c1ccccc1Cl` (stereo not drawn), the “hERG current change (%, negative = inhibition) at 10uM” value is recorded as -4.82%.
In the case of `CCc1ccc(OCC(=O)N2CCN(Cc3ccc4c(c3)OCO4)CC2)cc1`, the “hERG current change (%, negative = inhibition) at 10uM” value was -15.9%.
For `O=S(=O)(Nc1cccnc1Cl)c1ccc2c(c1)OCCO2` the value was 15.4%; for `CC(Oc1ccc(F)cc1)C(=O)NN` (stereo not drawn), 18.6%; for `Cl.NNc1nc(-c2ccccc2)cs1`, 29.7%.
Turning to `CN(C)CCOc1nc(-c2ccccc2)nc2c1oc1ccccc12`, the “hERG current change (%, negative = inhibition) at 10uM” value is on record as -44.7%.
For `CC(NC(=O)CN1CCc2ccccc21)c1ccccc1` (stereo not drawn) the value was 8.5%; for `COc1ccc(N2CC(C(=O)NC3CC(C)(C)NC(C)(C)C3)CC2=O)cc1` (stereo not drawn), -2.68%.
For the compound `CCC(=O)NC(c1ccc(OC)cc1)c1c(O)ccc2ccccc12` (stereo not drawn), the “hERG current change (%, negative = inhibition) at 10uM” value is reported as 3.82%.
For `CCS(=O)(=O)N1CCN(Cc2ccc([N+](=O)[O-])cc2)CC1.O=C(O)C(=O)O`, the “hERG current change (%, negative = inhibition) at 10uM” value is recorded as -44.4%.
As for `Cc1cc(C)c(NS(=O)(=O)c2ccc3c(c2)NC(=O)C(C)C(=O)N3)c(C)c1` (stereo not drawn), the “hERG current change (%, negative = inhibition) at 10uM” value is on record as 2.12%.
Turning to `Cc1ccc[n+](CC(=O)c2ccc(-c3ccccc3)cc2)c1.[Br-]`, the “hERG current change (%, negative = inhibition) at 10uM” value was -52.4%.
As for `COc1ccc(CCNC(=O)c2cc(S(=O)(=O)N(C)C)ccc2N2CCCC2)cc1OC`, the “hERG current change (%, negative = inhibition) at 10uM” value was 5.99%.
As to `Cc1ccc(-c2nnc(OCCN3CCOCC3)c3ccccc23)cc1`, the “hERG current change (%, negative = inhibition) at 10uM” value was -43.4%.
For the compound `CCN1CCN(CC(O)COC(c2ccccc2)c2ccccc2C)CC1.O=C(O)C(=O)O` (stereo not drawn), the “hERG current change (%, negative = inhibition) at 10uM” value is -10.6%.
In the case of `CC(=O)Nc1ccc(Nc2nc(-c3c(C)nc4ccccn34)cs2)cc1`, the “hERG current change (%, negative = inhibition) at 10uM” value is reported as 18.4%.
On to `Cc1cc(=O)oc2cc(OCC(=O)Nc3ccccc3C(N)=O)c(Cl)cc12`, for which the “hERG current change (%, negative = inhibition) at 10uM” value is recorded as 18.5%.
Take `CN(Cc1ccc(Cl)cc1)C(=O)c1ccc(S(=O)(=O)NCc2ccco2)cc1`: the “hERG current change (%, negative = inhibition) at 10uM” value is reported as -51.8%.
Take `O=CN1CCN(C(C(=O)NC2CCCCC2)c2ccc(Cl)cc2)CC1` (stereo not drawn): the “hERG current change (%, negative = inhibition) at 10uM” value is listed as -15%.
In the case of `Cn1c(SCC(=O)NCc2ccco2)nnc1-c1cccs1`, the “hERG current change (%, negative = inhibition) at 10uM” value is listed as 3.45%.
For `Nc1ccc(N=Nc2ccccc2)c2ccccc12`, the “hERG current change (%, negative = inhibition) at 10uM” value is recorded as 22.4%.
Regarding `Cc1cccc(NC(=O)c2ccc(C(=O)Nc3cccc(C)c3)nc2)c1`, the “hERG current change (%, negative = inhibition) at 10uM” value is given as 23.2%.
For `COc1ccc(N2CCN(c3ncnc4sc(C(=O)NCC5CCCO5)c(C)c34)CC2)cc1` (stereo not drawn) the value was -63.4%; for `COc1ccc2nc(C)cc(Nc3ccc(N4CCOCC4)cc3)c2c1.Cl`, -60.9%; for `COc1ccc(NC(=O)CCN2CCN(C/C=C/c3ccccc3)CC2)cc1`, -77.3%.
For the compound `O=C(NCCCc1ccncc1)C1CCC(=O)N(Cc2cccc(C(F)(F)F)c2)C1` (stereo not drawn), the “hERG current change (%, negative = inhibition) at 10uM” value is given as -18.7%.
Take `Cc1ccc(NC(=O)c2cnn(-c3ccccc3)c2NC(=O)c2ccco2)cc1`: the “hERG current change (%, negative = inhibition) at 10uM” value is 2.02%.
Regarding `COc1ccccc1Nc1nc(NCc2ccco2)c2ccccc2n1.Cl`, the “hERG current change (%, negative = inhibition) at 10uM” value was -20.3%.
For `C=CCNC(=S)N/N=C(\C)c1cccnc1` the value was 0.787%; for `CCCCCCCNC(=O)C1(CC2CC(c3ccc(Cl)cc3)=NO2)CCNCC1` (stereo not drawn), -63.1%; for `N#C/C(=C/c1ccc(N2CCCC2)c([N+](=O)[O-])c1)c1nc2ccccc2[nH]1`, -3.43%.
For the compound `CCN(CC)S(=O)(=O)c1ccc(NC(=O)Cc2cccs2)cc1`, the “hERG current change (%, negative = inhibition) at 10uM” value turned out to be 5.81%.
`O=C(COC(=O)c1ccc(F)cc1F)Nc1ccc2[nH]c(=O)[nH]c2c1`: the “hERG current change (%, negative = inhibition) at 10uM” value is given as 10.3%.
Regarding `O=C(NCCc1ccccc1)c1ccc(Cl)cc1[N+](=O)[O-]`, the “hERG current change (%, negative = inhibition) at 10uM” value is -0.169%.
In the case of `O=C(NCCN1C(=O)S/C(=C\c2ccc(Cl)c(Cl)c2)C1=O)c1cnccn1`, the “hERG current change (%, negative = inhibition) at 10uM” value was 1.98%.
For `COc1ccc(Nc2nc(N3CCCC3)nc3ccccc23)c(OC)c1` the value was -44.6%; for `COc1cc(S(=O)(=O)NCc2ccncc2)c(OC)cc1Cl`, 6.57%.
As for `O=C1CC(N2CCN(c3nc4ccccc4s3)CC2)C(=O)N1Cc1cccs1` (stereo not drawn), the “hERG current change (%, negative = inhibition) at 10uM” value is on record as -62.3%.
For `COC(=O)c1ccccc1S(=O)(=O)N1CCC(C(=O)OCC(=O)c2ccccc2OC)CC1` the value was -16.8%; for `O=C(c1cc2ccccc2o1)N1CCN(Cc2ccc3c(c2)OCO3)CC1`, -22.1%.
Turning to `CCn1cc(C(=O)NC2CCCCCC2)c(=O)c2ccc(C)nc21`, the “hERG current change (%, negative = inhibition) at 10uM” value is -4.88%.
Consider `O=C(Nc1ccc2c(c1)OCO2)c1ccc(CN2CCOCC2)cc1`, for which the “hERG current change (%, negative = inhibition) at 10uM” value was 10.1%.
Consider `Cc1cc(OC(C)C(=O)N2CCN(c3ccc(F)cc3)CC2)c2c(C)cc(=O)oc2c1` (stereo not drawn), for which the “hERG current change (%, negative = inhibition) at 10uM” value is -1.27%.
As for `COc1ccc(Cc2nc3ccc(C(=O)N4CCCCC4CCO)cc3o2)cc1` (stereo not drawn), the “hERG current change (%, negative = inhibition) at 10uM” value amounted to 4.93%.
In the case of `CCn1ncc(Br)c1C(=O)Nc1cc(C(=O)OC)ccc1C(=O)OC`, the “hERG current change (%, negative = inhibition) at 10uM” value is -3.95%.
With `CC1(CCc2ccc3c(c2)OCO3)NC(=O)c2ccccc2N1` (stereo not drawn), the “hERG current change (%, negative = inhibition) at 10uM” value is listed as -7.78%.
For `COc1cc(C(=O)O/N=C(\N)Cc2ccc([N+](=O)[O-])cc2)cc(OC)c1OC` the value was -68.9%.
For `O=C(c1ccc(Cn2c(=O)[nH]c3ccsc3c2=O)cc1)N1CCN(c2ccccc2)CC1` the value was 7.23%; for `CCN(C(=O)CN1CCN(c2cccc(C(F)(F)F)c2)CC1)c1c(N)n(Cc2ccccc2)c(=O)[nH]c1=O`, -20.3%; for `CCn1c(CNc2ccc(F)cc2)nnc1SCCN1CCCCC1`, -12.1%.
For `COc1cc(O)c(C(CCN2CCCCC2)c2ccc(N(C)C)cc2)c(OC)c1` (stereo not drawn) the value was -8.43%; for `CC1CCCN(C(=O)CSc2nnc(-c3ccncc3)n2C)C1` (stereo not drawn), 45.9%.
As for `O=C(NCC1CCCO1)NC1(C(F)(F)F)Oc2ccccc2O1` (stereo not drawn), the “hERG current change (%, negative = inhibition) at 10uM” value is given as 1.63%.
For `COc1cc(/C=N/NC(=O)c2ccc(Cl)cc2)ccc1OCC(=O)N1CC(C)OC(C)C1` (stereo not drawn) the value was -18.3%; for `COCC1CCCN(Cc2cn(-c3ccccc3)nc2-c2ccc3c(c2)OCO3)C1` (stereo not drawn), -65.7%.
Regarding `Cc1cc(C(=O)N2CCCC(N3CCN(c4cccc(C(F)(F)F)c4)CC3)C2)no1` (stereo not drawn), the “hERG current change (%, negative = inhibition) at 10uM” value was found to be -2.14%.

The values are drawn from paper PMC4336329 (PLoS ONE, 2015).
